Here are results for 16 compounds from ChEMBL document CHEMBL3988442, “University of Dundee, Small-Polar-MMV Screening Library” (2021).

Structures are written as SMILES.

Assay [1] addresses T1, Aspartate--tRNA(Asp/Asn) ligase (Mycobacterium tuberculosis (strain ATCC 25618 / H37Rv)) (UniProt P9WFW3).
T1 sequence (whole entry): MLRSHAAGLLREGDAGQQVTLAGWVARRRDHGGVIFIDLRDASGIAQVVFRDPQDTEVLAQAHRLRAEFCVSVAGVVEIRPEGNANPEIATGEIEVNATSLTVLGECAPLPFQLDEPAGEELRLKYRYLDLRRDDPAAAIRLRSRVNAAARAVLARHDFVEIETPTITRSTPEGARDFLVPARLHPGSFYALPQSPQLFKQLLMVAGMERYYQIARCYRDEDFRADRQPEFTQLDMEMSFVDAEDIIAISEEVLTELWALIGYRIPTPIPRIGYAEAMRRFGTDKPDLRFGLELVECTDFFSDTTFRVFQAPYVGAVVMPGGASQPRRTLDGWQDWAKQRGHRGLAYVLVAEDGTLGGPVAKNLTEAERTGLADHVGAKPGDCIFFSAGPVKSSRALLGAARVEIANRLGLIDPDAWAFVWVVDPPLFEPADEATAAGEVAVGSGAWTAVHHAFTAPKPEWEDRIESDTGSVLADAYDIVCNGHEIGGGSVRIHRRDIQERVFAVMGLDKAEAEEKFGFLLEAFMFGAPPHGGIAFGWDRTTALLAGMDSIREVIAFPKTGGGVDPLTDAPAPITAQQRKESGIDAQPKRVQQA
The experiment in a line: Assay for Asp RNA synthetase-1 from Mycobacterium tuberculosis. Details: scale not given: direction of the effect not stated beside the values. Conditions: 30 µM. Type of assay: functional.

For assay [2], the target named is Shiga toxin 2 (Escherichia coli O157:H7) (UniProt P09385+P09386). Put plainly: E. coli 0.157:H7 Shiga Toxin SOP - stx2 screening assay. Conditions: 30 µM. The class given is functional. Details: scale not given: direction of the effect not stated beside the values.

Consider `COCc1noc(C2(c3ccc(OC)cc3)CCOCC2)n1`, for which the Percent Effect was -1.75% in assay [1] and 1.38% in assay [2].
With `Cc1cnn(CC2CN(CCS(=O)(=O)c3ccccc3)CCO2)c1` (configuration not stated), the Percent Effect in assay [1] is -0.24%; in assay [2] it was 0.99%.
For `CNC(=O)c1cc2c(nc1N(C)C)CCN(S(=O)(=O)C1CC1)CC2` the same measures were 0.364% and -4.82%.
For `CN1[C@H](Cn2cccn2)C[C@@H]2CN(C(=O)Cc3cccs3)CC[C@@H]21` the same measures were 3.12% and -12.8%.
For `Cc1cc(C)cc(NS(=O)(=O)c2cc3c(c(C(=O)O)c2)OCCO3)c1` the same measures were 3.19% and -24.3%.
In the case of `CN(C)S(=O)(=O)N1CCN(c2ccnc(N3CCCC3)n2)CC1`, the Percent Effect is -2.66% in assay [1] and -41.2% in assay [2].
Turning to `CC(=O)N1CCN(c2ccc3ccc(C(=O)NC4CCCC4)cn23)CC1`, the Percent Effect is -0.91% in assay [1] and -45% in assay [2].
Consider `O=C(CC1CCCO1)NCc1ccccc1Cn1cncn1` (configuration not stated), for which the Percent Effect was -3.17% in assay [1] and 31.5% in assay [2].
Consider `COCC(NC(=O)c1cnn(C)c1)c1cccc(C(F)(F)F)c1` (configuration not stated), for which the Percent Effect was -1.9% in assay [1] and -12.8% in assay [2].
Take `Cc1[nH]ccc1C(=O)Nc1cccc(CN2CCC(CO)CC2)c1`: the Percent Effect in assay [1] was -1.71%; in assay [2] it was -43.9%.
In the same order, the values of `CCn1nnc2cc(C(=O)N3CCCC3Cn3cc(C)cn3)ccc21` (configuration not stated) are -2.54% and 0.821%.
Consider `COc1cc(N2C[C@@H]3COC[C@]3(COc3ccc(C#N)cn3)C2)ncn1`, for which the figures for the Percent Effect in assay [1] and in assay [2] were -1.45% and 11.9%, respectively.
For `CN(C)C[C@H]1OC[C@@H]2CCN(S(=O)(=O)c3ccccc3)C[C@@H]21`, the Percent Effect in assay [1] is 4.96%; in assay [2], -1.44%.
In the same order, the values of `O=C(Nc1ccc(CCN2CCC(O)CC2)cc1)Nc1cccnc1` are -0.212% and -83.7%.
Regarding `CCOc1ccnc(N2CCN(C(=O)C(C)(C)C#N)CC2)n1`, the results for the Percent Effect in assay [1] and in assay [2] were 4.55% and 37.3%, respectively.
As for `Cc1nnc(SCC(=O)N2CCC3(CC2)c2ccccc2CC3O)o1` (configuration not stated), the Percent Effect is 4.4% in assay [1] and -18.7% in assay [2].
